PubChem BioAssay AID1159580 (chemical genetic matrix, 2015)
Several values for one entry are separate records, joined by “and”; a condition that tells them apart may be missing. Equal entries are not always repeated. The campaign covered roughly 5,500 compounds. About 2,000 (36%) were called active. Roughly 18% stayed inconclusive and do not appear here. Rule as the data show it: active = normalized growth mostly below about 0.91 (no sharp cut-off); inconclusive = no clear call, values can overlap the other calls; inactive = mostly above about 0.92. The list shows a part of the results.

Experiment: chemical genetic growth profiling, strain panel (AID 1159580);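 also: tested at 20 µM; growth read once vehicle control cultures reached saturation at 30 °C; 1 = growth at the plate median or of vehicle wells; lower values mean less growth of the strain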
Details: S. cerevisiae deletion strains, growth OD

Measured: normalized growth

Nc1c2ccccc2nc2ccccc12
active: locus YAL013W, strain DEP1, active compounds read low 0.734 | locus YAL021C, strain ccr4, active compounds read low 0.568 | locus YAL026C, strain drs2, active compounds read low 0.675 | locus YAL030W, strain snc1, active compounds read low 0.566 | locus YBL061C, strain skt5, active compounds read low 0.754 | locus YBR009C, strain hhf1, active compounds read low 0.378 | locus YBR023C, strain chs3, active compounds read low 0.759 | locus YBR231C, strain swc5, active compounds read low 0.61 | locus YBR279W, strain paf1, active compounds read low 0.55 | locus YCL011C, strain gbp2, active compounds read low 0.526 | locus YCL016C, strain dcc1, active compounds read low 0.453 | locus YCL029C, strain bik1, active compounds read low 0.412 | locus YCL061C, strain MRC1, active compounds read low 0.801 | locus YCL069W, strain vba3, active compounds read low 0.732 | locus YCR088W, strain abp1, active compounds read low 0.737 | locus YDL005C, strain med2, active compounds read low 0.781 | locus YDL035C, strain GPR1, active compounds read low 0.478 | locus YDL040C, strain nat1, active compounds read low 0.838 | locus YDL074C, strain BRE1, active compounds read low 0.484 | locus YDL101C, strain DUN1, active compounds read low 0.782 | locus YDL134C, strain PPH21, active compounds read low 0.729 | locus YDL192W, strain arf1, active compounds read low 0.622 | locus YDR001C, strain nth1, active compounds read low 0.89 | locus YDR069C, strain doa4, active compounds read low 0.5 | locus YDR101C, strain arx1, active compounds read low 0.483 | locus YDR150W, strain NUM1, active compounds read low 0.838 | locus YDR162C, strain NBP2, active compounds read low 0.698 | locus YDR195W, strain ref2 1.23 [resistant] | locus YDR297W, strain sur2, active compounds read low 0.662 | locus YDR318W, strain mcm21, active compounds read low 0.565 | locus YDR335W, strain msn5, active compounds read low 0.782 | locus YDR388W, active compounds read low 0.481 | locus YDR502C, strain sam2, active compounds read low 0.513 | locus YEL003W, strain gim4, active compounds read low 0.679 | locus YEL037C, strain rad23, active compounds read low 0.57 | locus YEL061C, strain CIN8 (second series), active compounds read low 0.885 | locus YEL061C, strain CIN8, active compounds read low 0.793 | locus YER015W, strain faa2, active compounds read low 0.693 | locus YER016W, strain bim1, active compounds read low 0.69 | locus YER111C, strain swi4, active compounds read low 0.886 | locus YER167W, strain BCK2, active compounds read low 0.614 | locus YFR010W, strain ubp6, active compounds read low 0.615 | locus YGL078C, strain dbp3, active compounds read low 0.681 | locus YGL086W, strain mad1, active compounds read low 0.595 | locus YGL173C, strain kem1, active compounds read low 0.567 | locus YGL227W, strain vid30, active compounds read low 0.885 | locus YGL248W, strain PDE1, active compounds read low 0.671 | locus YGL253W, strain hxk2, active compounds read low 0.535 | locus YGR078C, strain PAC10, active compounds read low 0.735 | locus YGR135W, strain pre9, active compounds read low 0.709 | locus YGR229C, strain SMI1, active compounds read low 0.694 | locus YGR252W, strain gcn5, active compounds read low 0.544 | locus YHR013C, strain ard1, active compounds read low 0.557 | locus YHR027C, strain rpn1, active compounds read low 0.73 | locus YHR030C, strain SLT2, active compounds read low 0.796 and 0.77 | locus YHR079C, strain IRE1 (second series), active compounds read low 0.535 | locus YHR079C, strain IRE1, active compounds read low 0.763 | locus YHR094C, strain hxt1, active compounds read low 0.801 | locus YHR129C, strain ARP1, active compounds read low 0.808 | locus YHR142W, strain chs7, active compounds read low 0.706 | locus YHR200W, strain rpn10, active compounds read low 0.674 | locus YIL066C, strain RNR3, active compounds read low 0.737 | locus YIL125W, strain kgd1, active compounds read low 0.803 | locus YIR030C, strain dcg1, active compounds read low 0.59 | locus YJL092W, strain hpr5, active compounds read low 0.659 | locus YJL095W, strain BCK1 (second series), active compounds read low 0.684 | locus YJL095W, strain BCK1, active compounds read low 0.563 and 0.76 | locus YJL115W, strain asf1, active compounds read low 0.861 | locus YJL164C, strain tpk1, active compounds read low 0.462 | locus YJL166W, strain qcr8, active compounds read low 0.549 | locus YJL187C, strain SWE1 (second series), active compounds read low 0.524 | locus YJR043C, strain POL32, active compounds read low 0.717 | locus YJR066W, strain TOR1, active compounds read low 0.744
inactive: locus YBR021W, strain FUR4, active compounds read low 1.02 | locus YBR171W, strain sec66, active compounds read low 1.09 | locus YBR229C, strain ROT2, active compounds read low 1.01 | locus YDL185W, strain tfp1, active compounds read low 1 | locus YDR137W, strain rgp1, active compounds read low 0.983 | locus YDR159W, strain sac3, active compounds read low 0.875 | locus YDR334W, strain swr1, active compounds read low 0.93 | locus YDR392W, strain spt3, active compounds read low 0.825 | locus YER110C, active compounds read low 0.977 | locus YER155C, strain BEM2 (second series), active compounds read low 0.913 | locus YER155C, strain BEM2, active compounds read low 1.01 | locus YGL167C, strain pmr1, active compounds read low 1.01 | locus YGL240W, strain doc1, active compounds read low 0.914 | locus YIL073C, strain SPO22, active compounds read low 0.681 | locus YJL129C, strain trk1, active compounds read low 1.05 | locus YJL134W, strain LCB3, active compounds read low 1.01 | locus YJL154C, strain vps35, active compounds read low 0.993 | locus YJL168C, strain set2, active compounds read low 0.972
